Compound activity (PubChem)
An excerpt weighted towards active compounds, which were near 5.3% of everything screened.
ALOX15B inhib = qHTS Assay for Inhibitors of 15-hLO-2 (15-human lipoxygenase 2); hit rate 0.56% among 110,000; purified 15hLO-2, xylenol orange hydroperoxide absorbance; Potency, µM (series often up to 57.1 µM), inactives show top-dose activity change, negative = inhibition, most hits filed as inhibitors; Polyunsaturated fatty acid lipoxygenase ALOX15B (Homo sapiens), O15296; AID 881, 2007; also: potency is read from the fitted curve at half-maximal effect; nearly all actives have a fitted effect of over 60% in size
Target sequence (O15296 whole entry, looked up): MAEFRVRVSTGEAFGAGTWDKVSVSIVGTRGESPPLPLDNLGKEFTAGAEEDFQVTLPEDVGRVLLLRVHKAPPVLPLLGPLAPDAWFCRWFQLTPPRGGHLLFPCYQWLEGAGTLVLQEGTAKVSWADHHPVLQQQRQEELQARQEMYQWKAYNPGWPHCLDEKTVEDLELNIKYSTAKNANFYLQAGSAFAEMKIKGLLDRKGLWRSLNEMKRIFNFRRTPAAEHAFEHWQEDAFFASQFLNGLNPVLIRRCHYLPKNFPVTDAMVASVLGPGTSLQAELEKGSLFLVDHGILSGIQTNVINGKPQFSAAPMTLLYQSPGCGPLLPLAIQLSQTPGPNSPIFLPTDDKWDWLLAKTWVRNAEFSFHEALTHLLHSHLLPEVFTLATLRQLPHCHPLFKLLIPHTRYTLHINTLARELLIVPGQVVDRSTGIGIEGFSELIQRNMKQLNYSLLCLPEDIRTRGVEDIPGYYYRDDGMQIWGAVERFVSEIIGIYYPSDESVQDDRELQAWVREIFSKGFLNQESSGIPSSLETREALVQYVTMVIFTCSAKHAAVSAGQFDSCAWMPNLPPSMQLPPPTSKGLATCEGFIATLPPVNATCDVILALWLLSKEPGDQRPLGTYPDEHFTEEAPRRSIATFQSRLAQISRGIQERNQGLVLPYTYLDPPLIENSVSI
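Purified human 15hLO-2 (50 nM) preincubated 15 min with compound, then 45 uM arachidonic acid for 90 min at RT in 25 mM Hepes pH 7.5, 0.01% Triton X-100. Hydroperoxide detected by Fe-xylenol orange; 573/405 nm absorbance ratio.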
IMPase cell inh = qHTS Assay for Identifying the Cell-Membrane Permeable IMPase Inhibitors. Inositol monophosphatase 1 (Rattus norvegicus), P97697. CHO-M1 cells, IP1 accumulation, HTRF TR-FRET ratio. inhibition (IP1 accumulation), % at 46.1 µM. 120,000 tested, under 10 active; active = well fitted curve in the direction sought with a large enough effect in the signal ratio, not every such curve was filed as active; inconclusive = small, poorly fitted or top-dose-only effect, or a change in a side signal; inactive = no such curve, though single readings can be large or run the other way; the % refers to the signal ratio;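 also: cells stimulated with carbachol in lithium chloride buffer; plate controls were DMSO basal wells for no effect and reference inhibitor wells for full effect; higher means more IMPase inhibition seen as more IP1 and lower FRET ratio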
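Measured: the HTRF emission ratio (665/620 nm) plus the 620 nm donor channel, each fitted to the Hill equation to give AC50. Cells were CHO-M1 given compounds up to 46 uM and a 30 min carbachol stimulation at 37C.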
PNC assembly inh = High Content Assay for Compounds that inhibit the Assembly of the Perinucleolar Compartment | AID 2417, 2010 | hit rate 3.1% among 140,000 | PC3M PTB-GFP, PNC prevalence imaging, 16 h; hits give low values | activity change (PNC), negative = inhibition, % at 10 µM;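 active = readout at or below -70, meaning at least 70% loss of cells showing the perinucleolar compartment, a nuclear body marking cancer cells; inconclusive = readout between -30 and a set limit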;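 also: plate controls were DMSO wells for no effect and camptothecin positive control wells for full effect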
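Read-out is percentage of cells bearing a perinucleolar compartment, from automated 20x imaging of fixed, Hoechst-stained PC3M PTB-GFP cells. Cells were seeded 4 h, then exposed 16 h to compound (23 nl of library stock) in duplicate plates.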
IMPase Li cell = qHTS Assay for Identifying the Cell-Membrane Permeable IMPase Inhibitors: Potentiation with Lithium; CHO-M1 cells, IP1 TR-FRET (IP-One), carbachol + lithium; Potency, µM (highest dose often 59.4 µM), for inactives: top-dose activity, negative = IMPase inhibition, actives largely listed as inhibitors; hit rate 0.35% among 210,000;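 also: IP1 builds up when IMPase is blocked and the TR-FRET signal falls; potency is read from the fitted curve at half-maximal effect; plate controls were basal vehicle for no effect and high inhibitor control for full effect; nearly all actives have a fitted effect of over 50% in size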
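Readout is a homogeneous TR-FRET IP1 immunoassay (Ex 320, Em 665 and 620), where raised cytosolic IP1 lowers signal. Cells were CHO-M1 treated 30 min at 37C with test compounds plus a little lithium; AC50 values came from Hill-equation fitting.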
HPGD inh = qHTS Assay for Inhibitors of HPGD (15-Hydroxyprostaglandin Dehydrogenase); 15-hydroxyprostaglandin dehydrogenase [NAD(+)] (Homo sapiens), P15428; purified HPGD, NADH fluorescence kinetic, PGE2 substrate; Potency, µM, inactives show top-dose activity change, negative = inhibition, actives largely listed as inhibitors; hit rate 4.3% among 150,000; AID 894, 2007; active = well fitted inhibition curve with a large enough effect, not every such curve was filed as active; inconclusive = small, poorly fitted or top-dose-only effect, or another doubt; inactive = no such curve, though single readings can be large or run the other way; also: potency is read from the fitted curve at half-maximal effect
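NADH formation kinetics: reaction with 30 uM PGE2 and 1 mM NAD+ (final), 20 nM enzyme, Tris-HCl pH 8 with Tween 20, after 15 min compound preincubation at room temperature. Fluorescence change, last versus first of five reads.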
ALOX12 inhib = qHTS Assay for Inhibitors of 12-hLO (12-human lipoxygenase); Polyunsaturated fatty acid lipoxygenase ALOX12 (Homo sapiens), P18054; purified 12-hLO, xylenol orange hydroperoxide absorbance; Potency, µM (titrated, usually from 57.1 µM), for inactives: top-dose activity change, negative = inhibition, actives largely listed as inhibitors; hit rate 0.12% among 150,000; also: potency is read from the fitted curve at half-maximal effect; nearly all actives have a fitted effect of over 55% in size
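Lipoxygenase turnover measured by absorbance at 573 and 405 nm after Fe-XO development. Human 12hLO 150 nM, arachidonate 40 uM, pH 7.0 Hepes buffer with detergent; 15 min compound preincubation, 30 min reaction.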
The depositor's hits bear a star; ? = inconclusive; nt = no result shown; [ ] = dose if it differs, or a comment. Unless noted, calls follow the shape of the dose curve; as a rule, active = well fitted curve in the direction sought with a large enough effect; inconclusive = small, poorly fitted or top-dose-only effect, or another doubt; inactive = no such curve, though single readings can be large; an effect the other way counts as inactive or inconclusive. Unless noted, % is scaled to controls: 0 for no effect and ±100 for the full control effect.

SMILES	ALOX15B inhib	IMPase cell inh	PNC assembly inh	IMPase Li cell	HPGD inh	ALOX12 inhib
CCc1ccc2[nH]c(=O)c(CN(Cc3ccco3)S(=O)(=O)c3ccc4c(c3)OCCO4)cc2c1	0%	-1	29	11µM*	?	-5%
Cc1c(Br)c([N+](=O)[O-])nn1CC(=O)Nc1sc2c(c1C(=O)OC(C)C)CCCC2	-18%	?	26	1%[38.3 µM]	-24%	0%
Cc1nn(C)cc1CNC(=O)/C=C/c1cnn(C)c1	nt	nt	-109*	-5%	-7%	1%
NC1=NC(=O)/C(=C/c2cccs2)S1	-18%	1	-14	-17%[38.3 µM]	-52%	7%
COCCSc1ccccc1C(=O)NCc1ccco1	-15%	10	30	30%[38.3 µM]	8.9µM*	?
Nn1c(Cc2cccc3ccccc23)nnc1SCc1c(F)cccc1Cl	nt	nt	-23	5%	22µM*	-1%
CCCCC=O	1%	nt	nt	-12%	-2%	9%
Cc1c(-c2ccccc2)[n+](=O)c2c(n1[O-])CCC2	nt	14	163	5%	-3%	6%
CCOC(=O)c1[nH]n(-c2ccc(Cl)cc2)c(=O)c1C	nt	nt	-114*	16%	-6%	-16%
O=C(COc1ccc(Cl)cc1)Nc1nnc(C2=COCCO2)o1	nt	nt	nt	4%	nt	nt
COc1ccc(-n2c(-c3cccc(C)c3[N+](=O)[O-])n[nH]c2=S)cc1	?	8	-109*	16%[38.3 µM]	35µM*	-2%
O=C(c1ccc(Br)cc1)c1sc(N2CCOCC2)nc1-c1ccccc1	nt	nt	nt	2%	nt	nt
Cc1ccc(S(=O)(=O)N[C@H](C(=O)OCC(=O)N2N=C(c3ccc(Cl)cc3)CC2c2ccco2)C(C)C)cc1 (some centres not stated)	nt	-4	-5	11%	-26%	-4%
CCCCC(=O)Nc1ccc2c(c1)nc1n2CCSC1	8%	-2	-18	32%[38.3 µM]	32µM*	8%
O=C(CSc1nnc(SCc2ccccc2)s1)N/N=C/C=C/c1ccco1	nt	nt	11	-2%	28µM*	-2%
CCN(CC)CC(O)COc1ccccc1C(=O)CCc1ccccc1 (configuration not stated)	27%	25	-86*	nt	nt	7%
Cc1c(Br)cc(C(=O)NCc2ccco2)c(C)c1C	-21%	8	?	31%[38.3 µM]	25µM*	-8%
CCCn1c(N)c(C(=O)CSc2nnnn2-c2ccc(O)cc2)c(=O)n(C)c1=O	-7%	-1	26	24%[38.3 µM]	-15%	5%
Cc1ccc(-n2c(SCC(=O)NCc3ccco3)nc3c([nH]c4ccccc43)c2=O)cc1	nt	nt	nt	11%	nt	nt
CCOC(=O)CCSc1nc(C)c2cc(C)ccc2n1	-6%	-2	?	13%[38.3 µM]	20µM*	-7%
Cc1cccc(N2CC(O)=C(c3nc4ccccc4n3C)C2=N)c1	23%	-4	?	-13%[38.3 µM]	11µM*	-1%
Cc1nc2cnc(Oc3ccccc3)nc2n(Cc2cccs2)c1=O	-23%	nt	nt	12%	nt	nt
COc1ccc(/C(C)=N/NS(=O)(=O)c2ccccc2)c(OC)c1	nt	nt	nt	-16%	nt	nt
CC(C)CC(=O)Nc1nc(=S)ss1	-23%	4	-8	24%[38.3 µM]	14µM*	-1%
Nc1nc(CSc2n[nH]c(-c3ccccc3)n2)nc(Nc2ccccc2)n1	19%	6	-5	15%[38.3 µM]	13µM*	-11%
SMILES	ALOX15B inhib	IMPase cell inh	PNC assembly inh	IMPase Li cell	HPGD inh	ALOX12 inhib
Cn1c(=O)c2ncn(CC(=O)Nc3cccc(-c4nc5ccccc5s4)c3)c2n(C)c1=O	?	-7	?	1%[38.3 µM]	?	1%
O=C(N/N=C/c1cn(-c2ccccc2)nc1-c1cc2ccccc2o1)c1cccnc1	nt	nt	-106*	17%	?	0%
CC(=O)[C@@H]1[C@@H]2C(=O)N(c3ccc(F)c(Cl)c3)C(=O)[C@@H]2C2c3ccccc3C=CN21 (some centres not stated)	nt	14	53	6%	22µM*	-1%
S=C(NCc1ccco1)Nc1ccc(Cl)c(Cl)c1	?	-18	4	9%[38.3 µM]	3.2µM*	18µM*
Cc1ccc([N+](=O)[O-])cc1-c1ccc(/C=C(\C#N)c2[nH]nc(N)c2C#N)o1	nt	nt	43	5%	2.2µM*	-3%
O=C(CCSCCC(=O)NCC1CCCO1)NCC1CCCO1 (configuration not stated)	-4%	-5	?	16%[38.3 µM]	-4%	9%
N#Cc1ccc(NC(=O)COC(=O)C2Cc3ccccc3CN2C(=O)c2ccccc2)cc1 (configuration not stated)	nt	nt	-98*	12%	-12%	-1%
Cc1ccc(-n2[nH]c(=O)c(-c3ccccn3)c2C)cc1	nt	nt	nt	6%	nt	nt
CCOC(=O)C1(CCOc2ccccc2)CCN(Cc2cc(OC)c3c(c2)OCO3)CC1	nt	nt	nt	18%	nt	nt
S=C(Nc1ccc(Cl)cc1)c1sc(N2CCCCC2)nc1N1CCOCC1	nt	nt	29	2%	-7%	1%
O=C(O)CSc1nc2c(cnn2-c2ccccc2)c(=O)n1-c1ccc(Br)cc1	nt	nt	54	-10%	14µM*	-7%
Cc1c(Cl)sn(-c2ccc(Cl)cc2)c1=O	nt	nt	nt	20%	nt	nt
CC(=O)c1cccc(N(CC(=O)NCC2CCCO2)C(=O)CCC(=O)Nc2cc(C)on2)c1 (configuration not stated)	6%	2	-100*	-18%[38.3 µM]	-12%	-2%
CCS(=O)(=O)N1Cc2ccccc2CC1C(=O)Nc1nnc(SCc2ccc(F)cc2)s1 (configuration not stated)	nt	nt	-9	-6%	?	4%
COc1ccc(NS(=O)(=O)c2cccc(C(=O)N/N=C/c3ccc(O)cc3)c2)cc1	nt	nt	nt	5%	nt	nt
COC(=O)c1ccc(Nc2nc(-c3ccccc3Cl)nc3ccccc23)cc1	nt	-11	nt	nt	nt	nt
OCC1O[C@@H](OC2C(O)C(CO)O[C@@]2(CO)O[C@@H]2OC(CO)C(O)C(O)C2O)C(O)C(O)C1O (some centres not stated)	-1%	nt	nt	3%	-6%	-4%
CC[n+]1c(/C=C2/C=C(C)CC(C)(C)C2)sc2ccc(OC)cc21	25µM*	9	-30	54%[38.3 µM]	-26%	-28%
O=C(CCCOc1ccccc1)N1CCCCC1	2%	2	-19	-7%[38.3 µM]	4µM*	4%
CSc1nnc(-c2ccc(Cl)cc2Cl)o1	3%	3	-2	-13%[38.3 µM]	-20%	4%
N#CC1=C(N)OC2=C(CCc3ccccc32)C1c1ccccc1 (configuration not stated)	nt	nt	-83*	10%	-9%	1%
CCCCC(=O)Nc1ccc(C(=O)NN2C(=O)c3ccccc3C2=O)cc1	-1%	0	2	6%[38.3 µM]	-7%	1%
CC1CCCCN1S(=O)(=O)c1ccc(S(=O)(=O)N(Cc2ccccc2)Cc2ccco2)cc1 (configuration not stated)	nt	-8	-100*	15%	-11%	5%
